Results taken from PubChem BioAssay.

target: Epidermal growth factor receptor (Homo sapiens) (UniProt P00533); experiment: compounds binding epidermal growth factor receptor – biochemical, small-molecule microarray, 635 nm fluorescence, primary screen (AID 1104); conditions: EGFR binding, higher = more signal;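 note: score merges 667 nm emission intensity with spot signal to noise over triplicate slides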
Sequence (P00533 whole entry, looked up): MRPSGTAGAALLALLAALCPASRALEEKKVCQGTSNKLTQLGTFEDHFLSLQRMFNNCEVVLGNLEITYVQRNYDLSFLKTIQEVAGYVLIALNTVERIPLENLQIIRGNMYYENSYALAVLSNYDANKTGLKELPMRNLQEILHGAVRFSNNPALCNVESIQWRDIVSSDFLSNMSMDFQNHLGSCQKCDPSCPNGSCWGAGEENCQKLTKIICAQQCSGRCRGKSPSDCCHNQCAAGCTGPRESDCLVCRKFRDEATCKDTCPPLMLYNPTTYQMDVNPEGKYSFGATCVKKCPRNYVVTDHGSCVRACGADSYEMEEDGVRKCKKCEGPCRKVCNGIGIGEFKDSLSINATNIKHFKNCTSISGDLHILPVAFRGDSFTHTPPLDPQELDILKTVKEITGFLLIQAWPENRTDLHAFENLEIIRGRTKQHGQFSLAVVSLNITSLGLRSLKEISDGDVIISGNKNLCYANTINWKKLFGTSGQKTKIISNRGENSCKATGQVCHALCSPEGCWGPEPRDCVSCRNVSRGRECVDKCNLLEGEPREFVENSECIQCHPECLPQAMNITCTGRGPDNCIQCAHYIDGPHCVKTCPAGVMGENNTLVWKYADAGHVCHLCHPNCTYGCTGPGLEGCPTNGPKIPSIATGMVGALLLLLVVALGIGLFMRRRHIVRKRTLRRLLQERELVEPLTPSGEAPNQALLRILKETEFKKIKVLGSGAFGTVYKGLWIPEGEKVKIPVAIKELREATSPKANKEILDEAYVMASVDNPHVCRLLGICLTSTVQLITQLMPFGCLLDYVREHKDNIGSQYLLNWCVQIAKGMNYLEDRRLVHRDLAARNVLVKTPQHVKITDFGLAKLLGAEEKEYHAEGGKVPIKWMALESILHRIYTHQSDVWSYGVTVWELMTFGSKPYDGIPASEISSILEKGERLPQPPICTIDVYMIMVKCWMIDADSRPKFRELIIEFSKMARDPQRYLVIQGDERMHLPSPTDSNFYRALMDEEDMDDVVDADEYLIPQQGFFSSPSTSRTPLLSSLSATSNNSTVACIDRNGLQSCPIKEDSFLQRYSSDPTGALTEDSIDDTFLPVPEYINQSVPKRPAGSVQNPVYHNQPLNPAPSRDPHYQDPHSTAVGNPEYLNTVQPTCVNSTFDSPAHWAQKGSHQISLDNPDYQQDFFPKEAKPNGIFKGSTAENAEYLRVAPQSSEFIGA

In order of falling composite z-score:
1. COCCOC(=O)N1C(=O)[C@@]2(c3cc(C#CCCO)ccc31)[C@H](c1ccc(O)cc1)N1[C@H](c3ccccc3)[C@H](c3ccccc3)OC(=O)[C@H]1[C@@H]2C(=O)N1CCN(c2ncccn2)CC1  0.36
2. CCOc1ccc(N2C(=O)CSC2c2cccc([N+](=O)[O-])c2)cc1 (centres undefined)  0.354
3. CCCNC(=O)[C@@H]1c2ccccc2C(=O)N(Cc2ccccc2OC)[C@H]1c1ccc(CO)cc1  0.0755
4. C=C(CCCC)/C(=C/C[C@H](OC(C)=O)c1ccccc1OCCO)c1cnc2ccccc2c1  0.0674
5. COc1cc(CO)cc(I)c1O[C@H]1C=C(C(=O)NCCO)C[C@@H](NC[C@@H]2CCCO2)[C@@H]1O  -0.0367
6. COC(=O)[C@@]1(Cc2ccc(F)cc2)[C@H]2c3cc(C(=O)N(C)C)n(Cc4cc(C)n(C)n4)c3C[C@H]2CN1C(=O)c1ccccc1  -0.0733
7. CC(=CC1CCCCC1)[C@@H](NC(=O)c1cccnc1)c1ccc(-c2ccccc2)cc1  -0.419
8. O=C1OCCC=C[C@H]2OC34C=CCN(CCN5CCOCC5)C(=O)[C@H]3N(CCCCCO)C(=O)[C@@H]4C12 (some centres undefined)  -0.509

target: Follistatin-related protein 3 (Homo sapiens) (UniProt O95633); experiment: compounds binding follistatin-related protein 3 – biochemical, small-molecule microarray, 635 nm fluorescence, primary screen (AID 1105); conditions: FSTL3 binding, higher = more signal;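 note: score merges emission near 667 nm and signal to noise per printed spot across three slides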
Sequence (O95633 whole entry, looked up): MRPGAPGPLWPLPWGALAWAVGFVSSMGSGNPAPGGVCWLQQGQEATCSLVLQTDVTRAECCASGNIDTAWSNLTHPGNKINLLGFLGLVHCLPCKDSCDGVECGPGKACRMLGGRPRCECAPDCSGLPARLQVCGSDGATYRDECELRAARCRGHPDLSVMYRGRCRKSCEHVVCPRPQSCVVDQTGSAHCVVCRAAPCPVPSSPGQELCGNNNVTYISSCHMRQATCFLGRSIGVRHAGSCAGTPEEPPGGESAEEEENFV

In order of rising composite z-score:
1. [N-]=[N+]=NCc1ccccc1C[C@@]1(C(=O)NCC(O)CO)N=C(c2ccc(OCCCO)cc2)O[C@@H]1c1ccccc1 (some centres undefined)  -1.3
2. COc1ccc(CCNC(=O)[C@@]2(C)c3ccccc3C(=O)N(c3ccc(C)cn3)[C@H]2c2ccc(CO)cc2)cc1  -1.06
3. C[N+](C)(C)CCCC[C@@H]1NC(=O)[C@H]2C[C@@H](C(=O)NCCCCCCNC(=O)CS)[C@@H](c3ccc(O)cc3)N2C1=O  -0.884
4. OCCCC1=CC(C2CC2)N(Cc2cccc(OC(F)(F)F)c2)CC1 (centres undefined)  -0.556
5. CC(C)Cc1ccc(CN2CC[C@@H](N)C2)cc1  -0.431
6. O=C1OCCC=C[C@H]2OC34C=CCN(CCN5CCOCC5)C(=O)[C@H]3N(CCCCCO)C(=O)[C@@H]4C12 (some centres undefined)  -0.379
7. CC(=CC1CCCCC1)[C@@H](NC(=O)c1cccnc1)c1ccc(-c2ccccc2)cc1  -0.195
8. O=C1OCCC=C[C@H]2OC34C=CCN(c5ccc(Cl)cc5)C(=O)[C@H]3N(CCCO)C(=O)[C@@H]4C12 (some centres undefined)  -0.181
9. [N-]=[N+]=Nc1ccccc1C[C@]1(C(=O)NCC(O)CO)N=C(c2ccc(OCCCO)cc2)O[C@H]1c1ccccc1 (some centres undefined)  -0.107
10. O=C1[C@H]2C=C(I)[C@H](C[C@@H]2OCCCCO)[C@@]12CO2  -0.0542
11. CN(C)CCCC[C@@H]1NC(=O)[C@H]2C[C@@H](C(=O)NCCCCCN)[C@@H](c3cccc(OCCO)c3)N2C1=O  0.0876
12. CC#CC(=O)Oc1ccc(Br)cc1C=CC(=O)OCC  0.137
13. C=CCC(OC(C)=O)[C@@H]1[C@@H](N(Cc2ccc(-c3cccc(C(F)(F)F)c3)o2)C(=O)Cc2ccc(OC)cc2)c2cc(OCCCO)ccc2N1C(=O)c1ccc2ccccc2c1 (some centres undefined)  0.195
14. CCOc1ccc(N2C(=O)CSC2c2cccc([N+](=O)[O-])c2)cc1 (centres undefined)  0.241
15. Cc1ccc([C@H]2C(C(=O)O)=CCN2S(=O)(=O)c2ccc(C)cc2)cc1  0.312
16. COc1cc(CO)cc(I)c1O[C@H]1C=C(C(=O)NCCO)C[C@@H](NC[C@@H]2CCCO2)[C@@H]1O  0.334
17. COc1cc(CO)cc(I)c1O[C@H]1C=C(C(=O)NCCO)C[C@@H](N(C(=O)c2cc3ccccc3oc2=O)C2CCCCCC2)[C@@H]1O  0.348
18. COC(=O)[C@@]1(Cc2ccc(F)cc2)[C@H]2c3cc(C(=O)N(C)C)n(Cc4cc(C)n(C)n4)c3C[C@H]2CN1C(=O)c1ccccc1  0.386
19. CCCCC(O)C1C=CC2C(=O)N(C)C(=O)C2N1N1CCCCC1 (centres undefined)  0.574
20. COc1ccc([Si](C)(C)[C@H]2[C@H](CCO)O[C@@]3(C(=O)N(Cc4ccccc4)c4ccc(N5CCCCC5=O)cc43)[C@@H]2C)cc1  0.579
21. CC(C)[Si](C#CCCCC#N)(Oc1ccccc1Br)C(C)C  0.58
22. C#CCN(C/C=C/c1ccccc1)[C@H](CO)c1ccccc1  0.598
23. COCCOC(=O)N1C(=O)[C@@]2(c3ccccc31)[C@H](C(=O)N1CCc3cc(OC)c(OC)cc3C1)[C@H]1C(=O)O[C@H](c3ccccc3)[C@H](c3ccccc3)N1[C@@H]2c1ccc(O)cc1  0.671
24. CC(C)(C)OC(=O)CC[C@]1(C(=O)NCCN2CCOCC2)COC(c2ccc(OCCCO)cc2)=N1  0.683
25. C=C(CCCC)/C(=C/C[C@H](OC(C)=O)c1ccccc1OCCO)c1cnc2ccccc2c1  0.747
26. COc1cc(OC)c(C(O)C2C=CC3C(=O)NC(=O)C3N2Nc2ccccn2)cc1Br (centres undefined)  0.835
27. COc1ccc(C#Cc2ccc3c(c2)[C@]2(C(=O)N3)[C@H](c3ccc(O)cc3)N3[C@H](c4ccccc4)[C@H](c4ccccc4)OC(=O)[C@H]3[C@@H]2C(=O)N2CCc3cc(OC)c(OC)cc3C2)cc1  0.853
28. COCCCNC(=O)[C@@]1(Cc2ccccc2)N=C(c2ccc(OCCCO)cc2)O[C@H]1c1ccccc1CN=[N+]=[N-]  0.859
29. COCCOC(=O)N1C(=O)[C@@]2(c3cc(C#CCCO)ccc31)[C@H](c1ccc(O)cc1)N1[C@H](c3ccccc3)[C@H](c3ccccc3)OC(=O)[C@H]1[C@@H]2C(=O)N1CCN(c2ncccn2)CC1  0.899
30. O=C1C2C=CC(C(O)C=Cc3ccc([N+](=O)[O-])cc3)N(n3cnnc3)C2C(=O)N1Cc1ccccc1 (centres undefined)  0.906
31. COc1cc2c(cc1OC)CN(C(=O)[C@H]1[C@@H]3C(=O)O[C@@H](c4ccccc4)[C@@H](c4ccccc4)N3[C@@H](c3ccccc3OCCO)[C@]13C(=O)Nc1ccc(C#CCCO)cc13)CC2  0.964
32. CCOC(=O)C1=C[C@@H](C(C)C)N(S(=O)(=O)c2ccc(C)cc2)[C@H]1c1ccccc1F  0.965
33. CCCNC(=O)[C@@H]1c2ccccc2C(=O)N(Cc2ccccc2OC)[C@H]1c1ccc(CO)cc1  0.995
34. C=C(CCCC)/C(=C/C[C@H](OC(C)=O)c1ccc(OCCO)cc1)c1cnc2ccccc2c1  1.12
35. [N-]=[N+]=NCc1ccccc1[C@@H]1OC(c2ccc(OCCCO)cc2)=N[C@]1(CCS(=O)(=O)c1ccccc1)C(N)=O  1.41
36. C=CCN1Cc2ccccc2[C@@H]2OC(c3ccc(OCCCO)cc3)=N[C@]2(CCS(=O)(=O)c2ccccc2)C1=O  1.43
